Experimental data as given in article PMC7862700, “An all-to-all approach to the identification of sequence-specific readers for epigenetic DNA modifications on cytosine”.

Legend:
Experiment in all cases: DAPPL (digital affinity profiling via proximity ligation, sequencing); 10 mM Tris-HCl pH 7.5, 50 mM NaCl, 1 mM DTT, 4% glycerol, room temperature, 30 min; GST-TFs on glutathione beads, 16-mer random dsDNA library, 0.1% formaldehyde crosslink after washing; high values mean tight binding
Settings in all cases: protein: recombinant; tags: N-terminal GST; dsDNA, one strand shown
[1] = target: T1, ELK1 (Homo sapiens, UniProt P19419 1-428)
T1 sequence: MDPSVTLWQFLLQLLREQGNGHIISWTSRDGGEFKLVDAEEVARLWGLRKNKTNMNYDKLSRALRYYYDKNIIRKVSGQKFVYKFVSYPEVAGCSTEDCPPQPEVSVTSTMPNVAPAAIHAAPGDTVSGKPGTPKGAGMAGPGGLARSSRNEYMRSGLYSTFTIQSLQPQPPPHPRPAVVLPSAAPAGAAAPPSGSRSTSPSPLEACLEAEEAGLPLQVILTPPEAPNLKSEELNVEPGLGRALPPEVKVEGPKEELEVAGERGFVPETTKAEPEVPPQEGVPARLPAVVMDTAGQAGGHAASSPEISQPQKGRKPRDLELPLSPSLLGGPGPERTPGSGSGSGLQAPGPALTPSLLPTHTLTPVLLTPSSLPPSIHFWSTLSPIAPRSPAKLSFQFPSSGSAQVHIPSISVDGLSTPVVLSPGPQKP
How it was run: (§1)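 Sequencing on an Illumina NextSeq500 followed washing, crosslinking with 0.1% formaldehyde, proximity ligation (BsaI/T4 ligase, 1 h, 37 °C) and PCR amplification of pools that had been incubated for 30 min at room temperature with 200 nmole of a random double-stranded 16-mer DNA library in Tris/NaCl/DTT/glycerol buffer. Each pool held DNA-barcoded human transcription factors, expressed in yeast as GST fusions and captured on glutathione beads, plus a tag-only sample. Binding signal is a hexamer's read frequency for a factor divided by its frequency in the tag-only sample.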

[2] = target: T2, ERG (Homo sapiens, UniProt P11308 1-479)
T2 sequence: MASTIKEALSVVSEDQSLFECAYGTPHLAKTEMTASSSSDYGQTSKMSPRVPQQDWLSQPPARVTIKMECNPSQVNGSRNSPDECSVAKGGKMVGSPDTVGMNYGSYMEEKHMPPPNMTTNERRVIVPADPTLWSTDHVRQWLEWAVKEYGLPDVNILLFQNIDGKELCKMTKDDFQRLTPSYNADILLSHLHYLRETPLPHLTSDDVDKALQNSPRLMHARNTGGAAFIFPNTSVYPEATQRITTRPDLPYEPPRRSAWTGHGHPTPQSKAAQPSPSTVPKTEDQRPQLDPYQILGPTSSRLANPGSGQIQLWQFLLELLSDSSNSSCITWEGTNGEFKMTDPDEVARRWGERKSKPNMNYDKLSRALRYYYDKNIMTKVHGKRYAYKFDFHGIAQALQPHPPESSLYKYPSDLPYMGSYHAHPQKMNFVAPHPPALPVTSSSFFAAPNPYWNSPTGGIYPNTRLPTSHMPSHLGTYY
How it was run: as §1

[3] = target: ELF1 (Homo sapiens, UniProt P32519 1-619)
How it was run: as §1

[4] = target: T3, EHF (Homo sapiens, UniProt Q9NZC4 1-300)
T3 sequence: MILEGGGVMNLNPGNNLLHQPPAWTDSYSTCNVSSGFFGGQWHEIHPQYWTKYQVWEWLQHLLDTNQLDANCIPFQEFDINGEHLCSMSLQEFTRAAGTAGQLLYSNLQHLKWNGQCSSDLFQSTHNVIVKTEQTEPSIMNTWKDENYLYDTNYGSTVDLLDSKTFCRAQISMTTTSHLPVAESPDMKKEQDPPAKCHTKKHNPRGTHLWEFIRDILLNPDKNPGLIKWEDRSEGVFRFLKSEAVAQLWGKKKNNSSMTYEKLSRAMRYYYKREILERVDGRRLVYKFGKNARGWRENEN
How it was run: as §1

[5] = target: SPIB (Homo sapiens, UniProt Q01892 1-262)
How it was run: as §1

[6] = target: T4, FEV (Homo sapiens, UniProt Q99581 1-238)
T4 sequence: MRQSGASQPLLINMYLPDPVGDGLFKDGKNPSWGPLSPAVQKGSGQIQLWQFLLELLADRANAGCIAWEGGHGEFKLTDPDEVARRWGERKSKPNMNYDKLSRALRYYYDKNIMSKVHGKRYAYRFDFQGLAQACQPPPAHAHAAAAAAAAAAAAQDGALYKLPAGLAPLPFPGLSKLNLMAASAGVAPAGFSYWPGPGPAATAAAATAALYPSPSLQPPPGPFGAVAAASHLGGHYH
How it was run: as §1

[7] = target: ETV5 (Homo sapiens, UniProt P41161 1-510)
How it was run: as §1

[8] = target: ELF4 (Homo sapiens, UniProt Q99607 1-663)
How it was run: as §1

[9] = target: T5, ELK4 (Homo sapiens, UniProt P28324-2 1-405)
T5 sequence: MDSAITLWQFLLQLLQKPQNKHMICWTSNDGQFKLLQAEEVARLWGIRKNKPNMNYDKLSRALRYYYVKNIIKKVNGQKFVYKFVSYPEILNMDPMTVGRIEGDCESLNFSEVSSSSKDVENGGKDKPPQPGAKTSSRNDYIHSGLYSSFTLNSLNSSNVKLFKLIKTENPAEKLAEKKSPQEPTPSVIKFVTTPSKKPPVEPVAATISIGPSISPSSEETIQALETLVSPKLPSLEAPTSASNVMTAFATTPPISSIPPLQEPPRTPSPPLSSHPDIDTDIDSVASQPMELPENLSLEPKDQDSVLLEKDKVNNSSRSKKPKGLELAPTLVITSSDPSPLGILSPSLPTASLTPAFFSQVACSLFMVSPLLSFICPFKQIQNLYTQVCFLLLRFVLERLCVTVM
How it was run: as §1

[10] = target: ETV1 (Homo sapiens, UniProt P50549 1-477)
How it was run: as §1

[11] = target: T6, ERF (Homo sapiens, UniProt P50548 1-548)
T6 sequence: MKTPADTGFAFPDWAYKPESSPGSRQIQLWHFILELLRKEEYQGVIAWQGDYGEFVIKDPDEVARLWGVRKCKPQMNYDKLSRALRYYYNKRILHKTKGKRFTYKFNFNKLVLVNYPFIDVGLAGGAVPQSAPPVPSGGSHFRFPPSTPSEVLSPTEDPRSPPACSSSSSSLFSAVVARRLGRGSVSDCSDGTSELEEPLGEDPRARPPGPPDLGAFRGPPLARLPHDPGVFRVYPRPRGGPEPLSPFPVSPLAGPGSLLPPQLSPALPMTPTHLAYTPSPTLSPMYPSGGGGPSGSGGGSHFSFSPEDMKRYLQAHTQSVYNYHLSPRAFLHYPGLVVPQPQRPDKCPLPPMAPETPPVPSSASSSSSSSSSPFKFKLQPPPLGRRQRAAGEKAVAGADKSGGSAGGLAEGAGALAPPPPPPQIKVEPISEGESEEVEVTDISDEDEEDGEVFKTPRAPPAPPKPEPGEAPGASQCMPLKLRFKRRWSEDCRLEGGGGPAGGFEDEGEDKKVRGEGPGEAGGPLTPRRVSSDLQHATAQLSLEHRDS
How it was run: as §1

[12] = target: T7, ETV3L (Homo sapiens, UniProt Q6ZN32 1-361)
T7 sequence: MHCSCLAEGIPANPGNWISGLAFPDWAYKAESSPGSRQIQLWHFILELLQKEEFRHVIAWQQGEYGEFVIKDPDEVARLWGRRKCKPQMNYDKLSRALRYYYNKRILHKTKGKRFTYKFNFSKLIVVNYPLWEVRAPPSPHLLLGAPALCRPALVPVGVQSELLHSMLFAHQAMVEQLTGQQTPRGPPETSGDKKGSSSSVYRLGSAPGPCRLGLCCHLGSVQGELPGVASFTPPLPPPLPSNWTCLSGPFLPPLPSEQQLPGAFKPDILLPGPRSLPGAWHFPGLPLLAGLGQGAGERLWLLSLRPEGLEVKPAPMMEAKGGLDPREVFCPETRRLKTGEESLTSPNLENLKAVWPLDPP
How it was run: as §1

[13] = target: T8, ETS2 (Homo sapiens, UniProt P15036 1-469)
T8 sequence: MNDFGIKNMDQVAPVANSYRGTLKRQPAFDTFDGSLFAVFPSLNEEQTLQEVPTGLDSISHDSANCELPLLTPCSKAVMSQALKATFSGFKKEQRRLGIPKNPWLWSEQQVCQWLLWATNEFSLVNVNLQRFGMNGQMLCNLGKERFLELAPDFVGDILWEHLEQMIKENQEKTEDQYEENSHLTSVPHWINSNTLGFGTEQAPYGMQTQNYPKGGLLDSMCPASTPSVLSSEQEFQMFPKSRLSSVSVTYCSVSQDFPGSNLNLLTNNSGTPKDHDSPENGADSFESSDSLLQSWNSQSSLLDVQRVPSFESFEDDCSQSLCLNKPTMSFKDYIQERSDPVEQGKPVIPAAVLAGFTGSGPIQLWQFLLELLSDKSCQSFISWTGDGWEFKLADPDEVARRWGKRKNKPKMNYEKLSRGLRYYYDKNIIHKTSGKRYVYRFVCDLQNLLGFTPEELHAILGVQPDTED
How it was run: as §1

[14] = target: T9, SPDEF (Homo sapiens, UniProt O95238 1-335)
T9 sequence: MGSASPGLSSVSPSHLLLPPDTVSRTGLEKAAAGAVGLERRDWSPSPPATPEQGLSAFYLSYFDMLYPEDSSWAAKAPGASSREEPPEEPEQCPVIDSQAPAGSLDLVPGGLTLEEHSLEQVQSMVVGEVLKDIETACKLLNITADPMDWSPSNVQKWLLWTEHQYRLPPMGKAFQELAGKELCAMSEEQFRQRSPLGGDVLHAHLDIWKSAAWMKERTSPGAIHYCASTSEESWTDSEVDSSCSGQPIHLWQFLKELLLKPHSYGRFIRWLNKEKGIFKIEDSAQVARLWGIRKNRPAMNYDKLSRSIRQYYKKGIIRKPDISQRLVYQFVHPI
How it was run: as §1

[15] = target: T10, ETV7 (Homo sapiens, UniProt Q9Y603 1-341)
T10 sequence: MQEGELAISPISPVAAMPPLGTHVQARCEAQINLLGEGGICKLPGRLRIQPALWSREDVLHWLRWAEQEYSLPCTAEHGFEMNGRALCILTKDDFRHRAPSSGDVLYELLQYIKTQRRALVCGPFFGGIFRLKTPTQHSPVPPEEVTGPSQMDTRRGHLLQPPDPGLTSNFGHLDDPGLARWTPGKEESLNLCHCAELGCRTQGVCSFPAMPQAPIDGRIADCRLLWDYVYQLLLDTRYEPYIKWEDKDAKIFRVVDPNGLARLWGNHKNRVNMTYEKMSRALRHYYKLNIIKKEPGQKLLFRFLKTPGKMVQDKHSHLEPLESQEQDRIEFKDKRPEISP
How it was run: as §1

[16] = target: T11, ETV3 (Homo sapiens, UniProt P41162-2 1-143)
T11 sequence: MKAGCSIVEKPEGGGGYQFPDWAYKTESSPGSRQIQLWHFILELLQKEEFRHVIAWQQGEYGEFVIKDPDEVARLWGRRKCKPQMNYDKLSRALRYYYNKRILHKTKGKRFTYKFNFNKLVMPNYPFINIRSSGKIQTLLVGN
How it was run: as §1

[17] = target: ETV6 (Homo sapiens, UniProt P41212 1-452)
How it was run: as §1

ELF4, sequence (Q99607 whole entry): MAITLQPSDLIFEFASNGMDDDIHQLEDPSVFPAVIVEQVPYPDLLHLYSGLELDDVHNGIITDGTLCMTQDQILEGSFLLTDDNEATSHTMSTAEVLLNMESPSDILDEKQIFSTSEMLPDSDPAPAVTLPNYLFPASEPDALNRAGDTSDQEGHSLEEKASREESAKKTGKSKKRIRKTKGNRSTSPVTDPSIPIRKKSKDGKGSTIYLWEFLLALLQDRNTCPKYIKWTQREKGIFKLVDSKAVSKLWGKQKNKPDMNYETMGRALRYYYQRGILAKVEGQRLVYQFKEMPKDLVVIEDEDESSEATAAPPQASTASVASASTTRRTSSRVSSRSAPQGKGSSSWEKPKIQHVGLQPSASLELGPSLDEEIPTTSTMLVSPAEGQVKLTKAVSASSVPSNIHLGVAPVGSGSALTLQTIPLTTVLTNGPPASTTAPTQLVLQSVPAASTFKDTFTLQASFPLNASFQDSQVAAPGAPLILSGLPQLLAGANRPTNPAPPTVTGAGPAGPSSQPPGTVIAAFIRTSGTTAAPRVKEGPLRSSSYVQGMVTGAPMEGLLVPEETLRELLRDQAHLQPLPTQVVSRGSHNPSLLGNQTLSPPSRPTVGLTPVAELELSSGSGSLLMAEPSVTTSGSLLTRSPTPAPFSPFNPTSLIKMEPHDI
ETV6, sequence (P41212 whole entry): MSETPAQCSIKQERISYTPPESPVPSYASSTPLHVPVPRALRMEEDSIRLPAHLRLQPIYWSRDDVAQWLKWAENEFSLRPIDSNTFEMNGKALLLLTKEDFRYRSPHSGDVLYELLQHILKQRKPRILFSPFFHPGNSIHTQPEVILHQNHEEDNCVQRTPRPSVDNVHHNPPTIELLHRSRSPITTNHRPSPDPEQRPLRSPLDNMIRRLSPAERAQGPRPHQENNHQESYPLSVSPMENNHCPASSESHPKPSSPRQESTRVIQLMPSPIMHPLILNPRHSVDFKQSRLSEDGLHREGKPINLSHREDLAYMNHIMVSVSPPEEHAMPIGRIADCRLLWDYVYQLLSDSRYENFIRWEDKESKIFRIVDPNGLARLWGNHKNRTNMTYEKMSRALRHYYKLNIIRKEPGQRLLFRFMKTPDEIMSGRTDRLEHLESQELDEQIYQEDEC
ETV5, sequence (P41161 whole entry): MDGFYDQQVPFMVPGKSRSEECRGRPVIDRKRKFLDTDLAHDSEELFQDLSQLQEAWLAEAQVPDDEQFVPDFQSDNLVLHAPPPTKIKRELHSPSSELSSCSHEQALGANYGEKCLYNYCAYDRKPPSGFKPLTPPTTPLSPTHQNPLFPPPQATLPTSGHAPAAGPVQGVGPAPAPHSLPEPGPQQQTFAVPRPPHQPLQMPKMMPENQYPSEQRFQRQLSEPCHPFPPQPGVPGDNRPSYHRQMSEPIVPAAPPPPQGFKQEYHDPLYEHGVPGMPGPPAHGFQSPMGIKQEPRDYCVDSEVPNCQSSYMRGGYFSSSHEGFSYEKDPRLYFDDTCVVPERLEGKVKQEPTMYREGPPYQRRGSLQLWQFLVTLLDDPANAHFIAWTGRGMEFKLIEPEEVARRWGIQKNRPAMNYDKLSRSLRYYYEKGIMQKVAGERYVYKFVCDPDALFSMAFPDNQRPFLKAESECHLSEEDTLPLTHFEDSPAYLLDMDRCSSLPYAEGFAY
SPIB, sequence (Q01892 whole entry): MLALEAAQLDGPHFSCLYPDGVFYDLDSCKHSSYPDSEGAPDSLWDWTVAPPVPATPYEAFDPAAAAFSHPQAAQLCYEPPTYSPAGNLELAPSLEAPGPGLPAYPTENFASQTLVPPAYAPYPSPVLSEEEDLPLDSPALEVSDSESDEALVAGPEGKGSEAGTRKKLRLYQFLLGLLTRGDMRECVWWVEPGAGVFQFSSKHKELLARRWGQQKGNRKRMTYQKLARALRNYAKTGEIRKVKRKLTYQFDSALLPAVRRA
ETV1, sequence (P50549 whole entry): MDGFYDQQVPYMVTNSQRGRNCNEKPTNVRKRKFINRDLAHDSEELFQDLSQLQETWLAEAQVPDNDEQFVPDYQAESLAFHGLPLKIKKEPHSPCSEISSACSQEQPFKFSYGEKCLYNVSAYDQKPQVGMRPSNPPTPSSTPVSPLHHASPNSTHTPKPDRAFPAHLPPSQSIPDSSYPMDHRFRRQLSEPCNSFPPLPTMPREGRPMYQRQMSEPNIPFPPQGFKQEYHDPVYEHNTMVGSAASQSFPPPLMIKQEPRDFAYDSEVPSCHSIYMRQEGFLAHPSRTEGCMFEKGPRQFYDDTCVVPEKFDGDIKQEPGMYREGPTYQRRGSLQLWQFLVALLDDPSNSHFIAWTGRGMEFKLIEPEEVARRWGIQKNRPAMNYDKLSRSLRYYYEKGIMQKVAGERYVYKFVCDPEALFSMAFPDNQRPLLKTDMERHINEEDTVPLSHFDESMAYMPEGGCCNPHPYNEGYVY
ELF1, sequence (P32519 whole entry): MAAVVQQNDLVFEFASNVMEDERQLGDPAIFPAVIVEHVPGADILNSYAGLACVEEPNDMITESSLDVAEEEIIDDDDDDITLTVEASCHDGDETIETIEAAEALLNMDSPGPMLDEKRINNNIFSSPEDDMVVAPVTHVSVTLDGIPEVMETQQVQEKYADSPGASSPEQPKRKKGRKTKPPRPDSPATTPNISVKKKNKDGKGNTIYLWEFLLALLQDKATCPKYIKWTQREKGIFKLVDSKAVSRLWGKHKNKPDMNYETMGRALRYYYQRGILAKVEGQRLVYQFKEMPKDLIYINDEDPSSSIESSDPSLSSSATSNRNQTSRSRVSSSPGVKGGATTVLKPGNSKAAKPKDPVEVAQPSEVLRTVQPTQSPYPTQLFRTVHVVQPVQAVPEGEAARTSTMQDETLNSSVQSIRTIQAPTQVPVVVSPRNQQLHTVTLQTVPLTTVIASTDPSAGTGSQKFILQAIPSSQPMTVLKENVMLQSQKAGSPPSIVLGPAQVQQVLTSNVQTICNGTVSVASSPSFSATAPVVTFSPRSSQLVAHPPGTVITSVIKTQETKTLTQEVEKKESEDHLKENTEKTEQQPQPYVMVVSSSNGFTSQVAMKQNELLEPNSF

In the case of GGTACA, the binding signal [1] is reported as 1.08 fold enrichment (6-mer frequency, TF over GST control), the binding signal [2] is reported as 1.09 fold enrichment (6-mer frequency, TF over GST control) and the binding signal [3] is reported as 1.03 fold enrichment (6-mer frequency, TF over GST control). The binding signal [4] was 1.05 fold enrichment (6-mer frequency, TF over GST control), the binding signal [5] was 1.11 fold enrichment (6-mer frequency, TF over GST control) and the binding signal [6] was 1.03 fold enrichment (6-mer frequency, TF over GST control). The binding signal [7] was 1.05 fold enrichment (6-mer frequency, TF over GST control), the binding signal [8] was 1 fold enrichment (6-mer frequency, TF over GST control) and the binding signal [9] was 1.11 fold enrichment (6-mer frequency, TF over GST control). For the same sequence, the binding signal [10] was 1.07 fold enrichment (6-mer frequency, TF over GST control), the binding signal [11] was 1.09 fold enrichment (6-mer frequency, TF over GST control) and the binding signal [12] was 1.04 fold enrichment (6-mer frequency, TF over GST control). The binding signal [13] was 1.03 fold enrichment (6-mer frequency, TF over GST control), the binding signal [14] was 1.11 fold enrichment (6-mer frequency, TF over GST control) and the binding signal [15] was 1.11 fold enrichment (6-mer frequency, TF over GST control). The binding signal [16] was 1.09 fold enrichment (6-mer frequency, TF over GST control) and the binding signal [17] was 1.11 fold enrichment (6-mer frequency, TF over GST control).
